Laboratory results: PubChem BioAssay AID504381 (The Scripps Research Institute Molecular Screening Center, 2011)
Values without a mark were called inactive. No rule for the calls is given here.

Test system: Sigma receptor 2
Assay: radioligand displacement at receptors and transporters – biochemical, PDSP panel, Set 2, late-stage follow-up (AID 504381)
Details: PDSP radioligand binding panel, at 10 µM, active compounds read high

CC(=O)c1ccc2c(c1)Nc1ccccc1S2
inhibition: -12.2%
